PubChem BioAssay (NCATS)
Results filed as inconclusive are left out. Calls of active or inactive are those of the source. The call rests on the fitted dose curve; in most records, active means well fitted inhibition curve with a large enough effect; inconclusive means small, poorly fitted or top-dose-only effect; inactive means no such curve, though single readings can be large or run the other way.

system: Zika virus NS2B-NS3 protease (linked construct); assay: Primary screen NINDS Rhodamine qHTS for Zika virus inhibitors (AID 1347160); conditions: purified NS2B-NS3 protease, Rhodamine110 substrate fluorescence; series mostly up to 57.1 µM; activity change, negative = inhibition: at the top concentration; further: nearly all actives have a fitted effect of over 55% in size
Summary of the method: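 Percent inhibition, normalized to uninhibited and enzyme-free controls, is fitted to a 4-parameter Hill equation. Fluorescence change comes from a 15-min cleavage of 1.5 microM bis-peptide Rhodamine110 substrate by 25 nM linked NS2B-NS3 at room temperature.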
On the % scale 0 is the no-effect control and ±100 the full control effect; potency means the concentration at half of the fitted maximal effect.

SMILES | outcome | activity change, negative = inhibition | Potency
O=C(CCO[C@@H]1O[C@H](CO)[C@@H](O)[C@H](O)[C@H]1O)c1ccc(O)cc1 | inactive [at 33.1 µM] | – | –
C=C1CCC2[C@@](C)(C=O)CCC[C@]2(C)[C@H]1CC/C(C)=C/CO (some centres not stated) | – | -5.18% (inactive) | –
CCc1c(CC(N)=O)c2cc(OCCCP(=O)(O)O)ccc2n1Cc1ccccc1 | – | -23.3% (inactive) | –
CC1=CC(=O)C[C@H]2[C@@H]1CC[C@@H](C)[C@]21CO[C@H](c2ccoc2)C1=O | – | 30.5% [at 33.1 µM] (inactive) | –
CC(c1c[nH]c2ccccc12)C(O)C(=O)O (configuration not stated) | – | -27.6% (inactive) | –
COC(=O)CC[C@@H](C)[C@H]1CC[C@H]2[C@@H]3CC(=O)[C@H]4C[C@H](OC(C)=O)CC[C@]4(C)[C@H]3CC[C@]12C | inactive | – | –
C/C=C(\C)C(=O)O[C@H]1[C@H](O)[C@]2(COC(C)=O)[C@H](O)C[C@]3(C)C(=CCC4[C@@]5(C)CC[C@H](O[C@@H]6O[C@H](C(=O)O)[C@@H](O[C@@H]7O[C@H](CO)[C@@H](O)[C@H](O)[C@H]7O)[C@H](O)[C@H]6O[C@@H]6O[C@H](CO)[C@@H](O)[C@H](O)[C@H]6O)[C@](C)(CO)C5CC[C@]43C)[C@@H]2CC1(C)C (some centres not stated) | inactive [at 15.1 µM] | – | –
COC(=O)C1=CO[C@@H](O[C@@H]2O[C@H](COC(=O)/C=C/c3cc(OC)c(O)c(OC)c3)[C@@H](O)[C@H](O)[C@H]2O)[C@@H]2C(CO)=CC[C@H]12 | – | -8.36% [at 15.1 µM] (inactive) | –
CCC(C)/C=C(C)/C=C/C1=CC2=C(Cl)C(=O)C(C)(OC(C)=O)C(=O)C2=CN1C1CCCCN(C(CCC(N)=O)C(=O)O)C1=O (configuration not stated) | – | -18.7% [at 15.1 µM] (inactive) | –
C[C@@H]1O[C@@H](O[C@H]2[C@H](O[C@H]3[C@H](O[C@H]4CC[C@@]5(CO)C(CC[C@]6(C)C5CC=C5C7CC(C)(C)C[C@@H](O)[C@]7(C)CC[C@]56C)C4(C)C)O[C@H](C(=O)O)[C@@H](O)[C@@H]3O)OC[C@@H](O)[C@@H]2O)[C@H](O)[C@H](O)[C@H]1O (some centres not stated) | – | -8.64% [at 15.1 µM] (inactive) | –
C/C(=C\CO)CC/C=C(\C)C(=O)O[C@H]1[C@H](OC2OC=C(C(=O)O)C3CCC(C)(O)C23)O[C@H](CO)[C@@H](O)[C@@H]1O (some centres not stated) | – | -17.3% [at 33.1 µM] (inactive) | –
C#C[C@]1(O)CC[C@H]2[C@@H]3CCC4=C/C(=N/O)CC[C@@H]4[C@H]3CC[C@@]21CC | inactive; activator | – | –
Nc1ccn([C@@H]2C(F)=C(CO)[C@@H](O)[C@H]2O)c(=O)n1 | – | 23.4% (inactive) | –
NS(=O)(=O)NCCNc1nonc1C(=Nc1ccc(F)c(Br)c1)NO | – | – | inactive
COc1cc(/C=C/CO)ccc1O[C@@H]1O[C@H](CO)[C@@H](O)[C@H](O)[C@H]1O | – | 3.19% [at 33.1 µM] (inactive) | –
C[C@@H]1O[C@@H](O[C@H]2[C@H](O)[C@@H](C(=O)O)O[C@@H](O[C@H]3CC[C@@]4(C)C(CC[C@]5(C)C4CC=C4C6CC(C)(C)CC[C@]6(C(=O)O)CC[C@]45C)C3(C)C)[C@@H]2O[C@@H]2O[C@H](CO)[C@@H](O)[C@H](O)[C@H]2O)[C@H](O)[C@H](O)[C@H]1O (some centres not stated) | – | -24.1% [at 15.1 µM] (inactive) | –

SMILES | outcome | activity change, negative = inhibition | Potency
CC1=CC(=O)C2C(C)(C)CC(O)CC2(C)C1CO (configuration not stated) | – | -1.09% (inactive) | –
CC1(C)CC[C@]2(C(=O)O)CC[C@]3(C)C(=CCC4[C@@]5(C)CCC(O[C@@H]6OC[C@H](O)[C@H](O)[C@H]6O[C@@H]6O[C@H](CO)[C@@H](O)[C@H](O)[C@H]6O)[C@@](C)(CO)C5CC[C@]43C)[C@@H]2C1 (some centres not stated) | inactive [at 15.1 µM] | – | –
O=C(O)CCc1cccc(O[C@@H]2O[C@H](CO)[C@@H](O)[C@H](O)[C@H]2O)c1O | inactive [at 33.1 µM] | – | –
C=C(C)[C@H]1C[C@@H](O)C(=C)CC[C@@H](O)C(=C)[C@@H](O)C1 | inactive | – | –
COc1cc(/C=C/C(=O)OC2[C@H](O)CC(O)(C(=O)O)C[C@H]2O)ccc1O (some centres not stated) | – | -22.4% [at 33.1 µM] (inactive) | –
COC(=O)C1C(CC(C)=O)C=CC(O)C12Oc1cc(C)cc(O)c1C2=O (configuration not stated) | inactive [at 33.1 µM] | – | –
CC1CCC2C(C(=O)O)=CC3CC(C)(C)CC132 (configuration not stated) | – | – | 25.1 µM (active)
CC(C)CC(=O)OC[C@H]1O[C@@](COC(=O)CC(C)C)(O[C@H]2O[C@H](CO)[C@@H](O)[C@H](O)[C@H]2OC(=O)CC(C)C)[C@@H](OC(=O)CC(C)C)[C@@H]1O | inactive [at 15.1 µM] | – | –
CCC(C)/C=C(C)/C=C/C1=CC2=C(Cl)C(=O)C(C)(OC(C)=O)C(=O)C2=CN1CCCC(=O)O (configuration not stated) | – | -1.23% [at 33.1 µM] (inactive) | –
O=C1C[C@@H](c2ccc(O)cc2)Oc2cc(O)ccc21 | – | 10.5% (inactive) | –
COc1ccc([C@@H]2N[C@H](C(=O)O)Cc3c2[nH]c2ccccc32)cc1CN1CCN(c2ccccc2F)CC1 | – | 24.9% (inactive) | –
CC1=CC(=O)C2C(C)(C)CCCC2(C)C12CCC1(COC(=O)C1)O2 (configuration not stated) | – | -13.2% [at 33.1 µM] (inactive) | –
C/C=C(\C)C(=O)O[C@H]1[C@@H](O[C@]2(COC(=O)CC(C)C)O[C@H](COC(=O)C(C)C)[C@@H](OC(C)=O)[C@@H]2O)O[C@H](COC(C)=O)[C@@H](O)[C@@H]1O | – | -18.2% [at 15.1 µM] (inactive) | –
CO[C@H]1C=C2C(CC[C@H](O[C@@H]3O[C@H](CO)[C@@H](O)[C@@H](O)[C@H]3O)C2(C)C)[C@]2(C)CC[C@]3(C)C([C@H](C)C(O)C(C=C(C)C)O[C@@H]4O[C@H](CO)[C@@H](O)[C@@H](O)[C@H]4O)CC[C@@]3(C)C12 (some centres not stated) | – | 21.6% [at 15.1 µM] (inactive) | –
CC1(C)CCC(C)(C)c2cc([C@@H](O)C(=O)Nc3ccc(C(=O)O)cc3F)ccc21 | – | – | 14.1 µM (active)
C=CC1(C)CC(OC(=O)C(=C)C(O)COC(C)=O)C(C(=C)C(=O)OC)C(O)C1C(=C)CO (configuration not stated) | – | 30.7% [at 33.1 µM] (inactive) | –
